HepG2 tox – qHTS for Inhibitors of TGF-b: Cytotox Counterscreen. HepG2 CAGA-GFP viability, ATP luminescence, 18 h. Potency, µM (titrated, usually from 46.1 µM), inactives show at the highest dose activity change, negative = cytotoxicity, usual class: cytotoxic. actives 0.76% (n = 410,000); also: potency is read from the fitted curve at half-maximal effect
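CellTiter-Glo luminescence gave cytotoxicity after 18 hours at 37 degrees C. The cells were HepG2 CAGA-GFP in 1% FBS DMEM, stimulated with 500 pg/mL TGF-beta after compound addition. %Activity was normalised to no-cell wells (complete cell-killing) and DMSO (no toxicity), and curves were fitted and classified.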
S-ASM inh – Inhibitors of Secretory Acid Sphingomyelinase (S-ASM): qHTS; placental ASM, HMU-PC fluorogenic substrate, 60 min; Potency, µM (highest dose often 57.5 µM), for the others: top-dose activity change, negative = inhibition, hits mostly inhibitors; actives 0.006% (n = 340,000); Sphingomyelin phosphodiesterase (Homo sapiens), P17405; also: potency is read from the fitted curve at half-maximal effect
Target sequence (P17405 47-631 limits assumed): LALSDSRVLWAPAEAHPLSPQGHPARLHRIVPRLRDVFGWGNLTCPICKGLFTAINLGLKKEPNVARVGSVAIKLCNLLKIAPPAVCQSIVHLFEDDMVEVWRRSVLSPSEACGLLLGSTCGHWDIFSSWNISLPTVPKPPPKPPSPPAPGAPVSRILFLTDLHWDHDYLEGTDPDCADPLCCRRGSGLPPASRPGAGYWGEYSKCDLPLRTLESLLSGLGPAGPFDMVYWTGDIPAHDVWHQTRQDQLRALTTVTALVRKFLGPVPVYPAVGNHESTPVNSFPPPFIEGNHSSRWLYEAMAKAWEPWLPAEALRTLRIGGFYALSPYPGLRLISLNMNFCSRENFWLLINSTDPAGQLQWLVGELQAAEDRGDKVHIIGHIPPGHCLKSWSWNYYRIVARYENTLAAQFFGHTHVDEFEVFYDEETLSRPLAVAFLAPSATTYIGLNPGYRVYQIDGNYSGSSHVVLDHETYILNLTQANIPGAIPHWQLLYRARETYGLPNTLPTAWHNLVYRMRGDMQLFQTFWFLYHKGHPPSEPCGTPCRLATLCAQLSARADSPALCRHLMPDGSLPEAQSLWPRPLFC
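Fluorescence read-out (Ex 386 nm, Em 447 nm) after stopping the reaction at pH 10. Enzyme: ASM from human placenta; substrate HMU-PC0, 9 uM final; 60 min, 37 °C. Compound preincubation 10 min, ambient temperature.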
TDP1 cell noCPT – qHTS for Inhibitors of human tyrosyl-DNA phosphodiesterase 1 (TDP1): qHTS in cells in absence of CPT; Potency, µM (highest dose often 46.2 µM), for inactives: at the highest dose activity change, negative = growth inhibition, actives largely listed as inhibitors; AID 686978, 2013; actives 15% (n = 420,000); DT40 Tdp1-/- hTDP1 cells, no CPT, ATP luminescence, 48 h; also: potency is read from the fitted curve at half-maximal effect; % is scaled to controls: 0 for no effect and ±100 for the full control effect; nearly all actives have a fitted effect of over 55% in size
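Growth kinetics read by CellTiter-Glo luminescence after ≥48 hr at 37 °C. Cells: DT40 Tdp1-/- stably carrying human TDP1, 400 per well, compound exposure in the absence of CPT (DMSO vehicle).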
TGFb SMAD3 inh – qHTS for Inhibitors of TGF-b. HepG2 CAGA-GFP TGF-b/SMAD3 reporter, GFP fluorescence, 18 h; TGF-beta stimulated, 500 pg/mL final. AID 588855, 2011. actives 1.2% (n = 410,000). Potency, µM (titrated, usually from 46.1 µM), inactives show at the top dose activity, negative = inhibition, hits mostly inhibitors; also: potency is read from the fitted curve at half-maximal effect; % is scaled to controls: 0 for no effect and ±100 for the full control effect; nearly all actives have a fitted effect of over 65% in size
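TGF-beta reporter screen: HEPG2 CAGA-GFP, 1% FBS, 500 pg/mL TGF-beta final, 18 h; per-cell GFP summed per well; curves fitted and categorized by class.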
TDP1 cell CPT – qHTS for Inhibitors of human tyrosyl-DNA phosphodiesterase 1 (TDP1): qHTS in cells in presence of CPT. Potency, µM (series often up to 46.2 µM), for the others: at the top dose activity change, negative = growth inhibition, most hits filed as inhibitors. actives 12% (n = 420,000). chicken DT40 Tdp1-/-;hTDP1 cells + 20 nM CPT, ATP luminescence, 48 h; also: potency is read from the fitted curve at half-maximal effect; % is scaled to controls: 0 for no effect and ±100 for the full control effect; nearly all actives have a fitted effect of over 55% in size
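Chicken DT40 Tdp1-/- cells complemented with human TDP1, 400 cells/well, exposed to compounds plus 20 nM camptothecin for at least 48 h at 37 C; viability read as ATP content by CellTiter-Glo luminescence.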
IL1B secr inh – qHTS for Inhibitors of Inflammasome Signaling: IL-1-beta AlphaLISA Primary Screen; THP-1 LPS/ATP IL-1B secretion, AlphaLISA, 16 h; active compounds read low; activity change, % at 57.5 µM; actives 4.7% (n = 360,000); AID 743279, 2014; in the data active = activity change below about -50%; inconclusive = mostly about -30% to -49%; also: % is scaled to controls: 0 for no effect and ±100 for the full control effect
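THP-1 cells pretreated 1 hr with compounds (up to 57.5 uM final), then stimulated with LPS (250 ng/mL final) plus ATP (1.25 mM final); secreted IL-1B measured by AlphaLISA after 16 hr, decreased signal indicating inhibition.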
The depositor's hits bear a star. Hits are enriched below; roughly 19% of the tested compounds scored in any of these assays. Unless noted, calls follow the shape of the dose curve; as a rule, active = well fitted curve in the direction sought with a large enough effect; inconclusive = small, poorly fitted or top-dose-only effect, or another doubt; inactive = no such curve, though single readings can be large; an effect the other way counts as inactive or inconclusive.

Cc1ccc(OCCN2C(=O)S/C(=C\c3ccc(C)o3)C2=O)cc1 was read as HepG2 tox -4%, S-ASM inh -2%, TDP1 cell noCPT -24%, TGFb SMAD3 inh -6%, TDP1 cell CPT -20% and IL1B secr inh -4.
For C[C@@H]1CCC(=O)N(C[C@@H](C)CSc2ccccc2)CC1 the results were HepG2 tox -21%, S-ASM inh 6%, TDP1 cell noCPT inconclusive, TGFb SMAD3 inh inconclusive, TDP1 cell CPT inconclusive and IL1B secr inh 3.
Screening COc1cccc(-c2nc(=S)c3c(n2Cc2ccco2)CCCC3)c1 returned HepG2 tox -20%, S-ASM inh -11%, TDP1 cell noCPT inconclusive, TGFb SMAD3 inh 6%, TDP1 cell CPT 16µM* and IL1B secr inh 0.
COc1cc(C(Nc2ccccn2)c2c(NC(=O)c3ccco3)sc(C)c2C)cc(OC)c1OC (stereo not drawn) was read as HepG2 tox -23%, S-ASM inh 0%, TDP1 cell noCPT inconclusive, TGFb SMAD3 inh -1%, TDP1 cell CPT -18% and IL1B secr inh -14.
For CCN(C[C@H]1N[C@@](Cc2ccccc2)(C(=O)OC)[C@H]2C(=O)N(Cc3ccccc3)C(=O)[C@@H]12)S(=O)(=O)c1ccc(F)cc1 the results were HepG2 tox -12%, S-ASM inh 2%, TDP1 cell noCPT inconclusive, TGFb SMAD3 inh -22%, TDP1 cell CPT 18µM* and IL1B secr inh -16.
Screening COc1ccc(Cl)cc1NC(=O)Cn1cnc2c1c(=O)n(C)c(=O)n2C returned HepG2 tox -31%, TDP1 cell noCPT inconclusive, TGFb SMAD3 inh inconclusive and TDP1 cell CPT inconclusive.
CCCCCCN1CCN(C2CN(Cc3cn(Cc4ccc(C)cc4)nn3)S(=O)(=O)C2)CC1 (stereo not drawn) was read as TDP1 cell noCPT 26µM*, TDP1 cell CPT inconclusive and IL1B secr inh -14.
CN(C)CCNc1nc(Oc2ccccc2)c2sccc2n1 was read as HepG2 tox 7%, TDP1 cell noCPT -17%, TGFb SMAD3 inh 5%, TDP1 cell CPT -5% and IL1B secr inh -11.
Screening CCCC(=O)N/C(N)=N/c1nc(C)c2ccccc2n1 returned HepG2 tox 10%, S-ASM inh 5%, TDP1 cell noCPT 16µM*, TGFb SMAD3 inh 2%, TDP1 cell CPT inconclusive and IL1B secr inh -85*.
`CCOc1ccc(N(C)S(=O)(=O)c2ccc(-c3ccc(=O)[nH]n3)s2)cc1` gave HepG2 tox -5%, S-ASM inh -12%, TDP1 cell noCPT 10%, TGFb SMAD3 inh -6%, TDP1 cell CPT -21% and IL1B secr inh 11.
O=C1/C(=N\S(=O)(=O)c2cccs2)C([n+]2ccccc2)=C([O-])c2ccccc21 was read as HepG2 tox -111%, S-ASM inh 0%, TDP1 cell noCPT 2.3µM*, TGFb SMAD3 inh 2µM*, TDP1 cell CPT 2.3µM* and IL1B secr inh -63*.
`Cc1cccc(NC(=O)C2COc3ccccc3O2)c1` (stereo not drawn) gave HepG2 tox 0%, S-ASM inh -1%, TDP1 cell noCPT 4%, TGFb SMAD3 inh -1%, TDP1 cell CPT -5% and IL1B secr inh 6.

Screening data (PubChem BioAssay)
